A selection: hits, their analogues and other compounds. The true share with any hit is near 1.3%.
GALR2 agonist = agonists of human galanin receptor 2 (GALR2); GALR2-expressing cells, agonist activation read-out; activation, % (test concentration not listed); 0.48% of 140,000 active; AID 803; in the data active means activation above about 5%, passing the limit was not always enough
Target sequence (O43603 whole entry, looked up): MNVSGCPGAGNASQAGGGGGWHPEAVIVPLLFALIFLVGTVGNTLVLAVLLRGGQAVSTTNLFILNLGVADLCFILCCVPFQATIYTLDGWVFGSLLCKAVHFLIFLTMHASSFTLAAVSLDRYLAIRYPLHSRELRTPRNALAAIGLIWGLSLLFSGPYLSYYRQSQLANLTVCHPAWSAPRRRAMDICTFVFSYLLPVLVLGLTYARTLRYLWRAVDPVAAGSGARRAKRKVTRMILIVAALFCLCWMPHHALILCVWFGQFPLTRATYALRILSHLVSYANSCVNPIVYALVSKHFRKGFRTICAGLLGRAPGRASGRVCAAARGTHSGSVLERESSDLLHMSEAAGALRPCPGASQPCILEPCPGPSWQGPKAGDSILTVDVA
Candida biofilm = kills Candida albicans biofilms | C. albicans biofilm + clotrimazole, Alamar Blue | inhibition, % at 6 µM | 0.14% of 85,000 active | AID 834;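 active means inhibition above 20%; inactive means inhibition below 20%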;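 further: preformed 24 hr biofilms exposed to compound for 48 hr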
S1P2 blocker = antagonists of human S1P2 receptor. cell-based S1P2 antagonist assay, inhibition at 5 uM. 0.21% of 97,000 active. O95136. AID 736. inhibition, % at 5 µM; in the data active means inhibition above about 45%;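 further: CRE beta-lactamase reporter cells expressing human S1P2 stimulated with S1P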
Phagocyt inh = inhibitors of macrophage phagocytosis; AID 1029; inhibition, % at 5 µM; 0.07% of 110,000 active; J774A.1 macrophage IgG-bead phagocytosis, imaging;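 active means inhibition above the mean of the plate negative controls plus 5 SD, cut at about 13% in these data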;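 further: phagocytic index as fraction of beads internalized from green versus red external bead signal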
S1P2 ag = agonists of human S1P2 receptor; S1P2-expressing cell line, agonist reporter read-out; activation, % at 4.5 µM; 0.46% of 97,000 active; in the data active means activation above about 16%
GALR2 antag = GALR2 (human) receptor antagonism | O43603 | GALR2-expressing cells, antagonist mode | inhibition, % at 4 µM | 0.39% of 140,000 active | AID 828; in the data active means inhibition above about 27%;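 further: cells stimulated with galanin 1-16 at roughly its EC80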
GALR2 ag confirm = GALR2 (human) agonism confirmed; shares compounds with GALR2 agonist; GALR2-expressing cells, agonist activation; activation, % at 5.6 µM; 10% of 460 active; AID 864; in the data active means activation above about 8.4%
BLA activ ctr = beta-lactamase activation, GALR2 counterscreen. 10% of 460 active. shares compounds with GALR2 agonist. activation, % at 5.6 µM. AID 865. CHO NFAT-bla reporter, beta-lactamase FRET activation;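 active means activation above the screen-wide mean activation plus 3 SD, cut at about 8% in these data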
A number is an active result; . = inactive; / = not tested or not shown.

SMILES	GALR2 agonist	Candida biofilm	S1P2 blocker	Phagocyt inh	S1P2 ag	GALR2 antag	GALR2 ag confirm	BLA activ ctr
COc1ccc2[nH]c3c(NCCN(C(C)C)C(C)C)ncnc3c2c1	.	.	.	.	.	.	/	/
Cc1cc(C(=O)N/N=C/c2cc(Cl)cc([N+](=O)[O-])c2O)c2ccccc2n1	.	/	/	.	/	.	/	/
CC1CCCCN1C(=O)Cc1ccc(F)cc1 (stereo not drawn)	.	.	.	.	.	.	/	/
N#Cc1c(NC(=O)c2ccccc2Cl)n(Cc2ccccc2)c2nc3ccccc3nc12	8.2	/	/	.	/	.	.	.
COc1ccc2ccccc2c1/C=N/NC(=O)c1sc(N)c(C#N)c1C	12	/	/	.	/	.	.	.
COC(=O)c1cccc(-n2c(C)cc(C=O)c2C)c1C	.	/	/	.	/	.	/	/
CC1CCN(c2ccccc2NC(=S)NC(=O)c2ccc(-c3cccc([N+](=O)[O-])c3)o2)CC1	21	.	.	.	.	.	.	.
COc1ccc(CC(=O)Nc2ccc3nc(C)sc3c2)cc1OC	.	/	/	.	/	.	/	/
CCOc1cccc(NC(=O)Cc2cccs2)c1	.	.	/	.	/	.	/	/
CC(C)(C)C(=O)NC(=S)Nc1cc(C(F)(F)F)ccc1N1CCOCC1	.	/	.	.	.	.	.	.
Cc1ccc(NC2=C/C(=N/S(=O)(=O)c3cccs3)c3ccccc3C2=O)cc1	.	/	/	.	/	.	/	/
COC(=O)/C(=C/Nc1ccccc1)[N+](=O)[O-]	.	.	.	.	.	.	/	/
O=C(Nc1ccc2c(c1)OCO2)C1CCCN1C(=O)OCc1ccccc1 (stereo not drawn)	.	.	/	.	/	.	/	/
COC(=O)C1=C(C)NC(=O)C1(NS(=O)(=O)c1ccc(C)cc1)C(F)(F)F (stereo not drawn)	.	.	.	.	.	.	/	/
COc1ccc(C2CC(c3cccs3)=NN2c2ccc(C=O)cc2)cc1 (stereo not drawn)	29	/	/	.	/	.	15	32
O=C(Cn1c2ccccc2c(=O)c2ccccc21)Nc1ccccc1F	15	/	/	/	/	.	.	.
CN(NC(=O)C(C)(C)C)c1nc(-c2ccccc2)nnc1C(F)(F)F	.	.	.	/	.	.	.	.
Cc1c(C(=O)Nc2ccc3c(c2)OCCO3)sc2nc(-c3ccccc3)cn12	.	.	.	/	.	.	/	/
COc1ccc(OC)c(Nc2nc(N)nc(CSc3nnc(N)s3)n2)c1	17	/	.	.	.	.	.	.
Cc1nc2ncnn2c(C)c1CCC(=O)NC(C)c1ccc2c(c1)OCCO2 (stereo not drawn)	.	/	.	/	.	.	/	/
COc1ccc(C2CC(c3ccccc3)=NN2c2ccc(/C=N/NC(=O)c3ccncc3)cc2)cc1 (stereo not drawn)	17	/	.	/	.	.	.	.
CCN(CC)C(c1ccc(C)cc1)c1nnnn1C1CCCCC1 (stereo not drawn)	.	.	.	.	.	.	/	/
COc1ccc2cc(-c3cc(C(=O)OCC(=O)NC4CCS(=O)(=O)C4)c4ccccc4n3)ccc2c1 (stereo not drawn)	11	/	/	.	/	.	14	25
CCN(CC)C(c1ccc(F)cc1)c1nnnn1C1CCCCC1 (stereo not drawn)	9.8	.	.	.	.	.	.	.
Cc1cc(C)c(-c2c(O)c3cnn(-c4ccccc4)c3[nH]c2=O)c(C)c1	34	/	/	.	/	.	.	.
SMILES	GALR2 agonist	Candida biofilm	S1P2 blocker	Phagocyt inh	S1P2 ag	GALR2 antag	GALR2 ag confirm	BLA activ ctr
COC(=O)/C(=C/Nc1ccc(O)cc1)[N+](=O)[O-]	.	.	.	.	.	.	.	.
COC(=O)CCC(=O)Nc1nnc(C(F)(F)F)s1	144	.	.	/	.	.	.	.
O=C(/C=C/c1ccco1)Nc1cc(Cl)ccc1C(=O)O	12	/	/	.	/	.	.	.
CCCCN=C1NN=C(c2cc3ccccc3o2)CS1	.	/	/	.	/	.	/	/
CC(/C=N/NC(=O)c1n[nH]c2c1CCC2)=C\c1ccccc1	.	.	.	.	.	.	/	/
COC(=O)c1sccc1NC(=O)CN(C)NS(=O)(=O)c1ccc(F)cc1	.	/	.	/	.	.	.	.
COC(=O)c1cc2c(ccn2-c2ccc(F)cc2)n1CC(C)C	8.8	.	.	/	.	.	.	.
CCCCCCN(C(=O)CCCCCN1C(=O)NC(c2ccc(Cl)cc2)C(C(=O)OCc2ccccc2)=C1C)C(C(=O)NCCCC)c1ccc(OCC(=O)OC)c(C(=O)OC)c1 (stereo not drawn)	.	/	/	/	/	.	/	/
Cc1ccc(NC(=O)CN(C)C(=O)Cn2cc(C(F)(F)F)cc(Cl)c2=O)cc1	.	/	/	.	/	.	/	/
NC(=O)C1CC(=O)N(c2ccc(OCC(=O)Nc3cccc(C(F)(F)F)c3)cc2)C1 (stereo not drawn)	.	.	.	.	.	.	.	.
Brc1ccc2[nH]c3c(N4CCc5ccccc5C4)ncnc3c2c1	.	.	.	.	.	.	/	/
O=C(N/N=C/c1cc(Cl)cc([N+](=O)[O-])c1O)NC12CC3CC(CC(C3)C1)C2	21	/	/	.	/	.	.	.
COc1cc(SC#N)ccc1N=Cc1c(C)[nH]n(-c2ccc(C)c(C)c2)c1=O	12	/	/	.	/	.	.	.
Cc1ccc(/C=C2\C(=O)Nc3ccccc32)o1	.	/	/	.	/	.	/	/
Cc1cc(Nc2cccc(F)c2)nc(NCc2ccccc2)n1	.	/	/	.	/	.	/	/
O=C(Nc1ccc2c(c1)OCO2)OCc1ccccc1	12	.	.	.	.	.	.	.
c1cncc(-c2nc(NCC3COc4ccccc4O3)c3ccccc3n2)c1 (stereo not drawn)	.	.	.	.	.	.	/	/
O=c1c2[nH]c3ccccc3c2ncn1CCC1=CCCCC1	.	.	.	.	.	.	/	/
O=S(=O)(c1cccc(C(F)(F)F)c1)N1CCN(c2ccccc2)CC1	12	.	.	/	.	.	.	.
O=C(N/N=C/c1cn(-c2ccccc2)nc1-c1cccs1)c1ccccc1F	.	/	/	.	/	.	/	/
O=C(Cc1ccc(Br)cc1)Nc1ccccc1Sc1ccccc1	.	/	.	.	.	.	/	/
CCC(C)C(NC(=O)c1ccccc1NC(=O)c1ccc(OC)cc1)C(=O)NCc1ccco1 (stereo not drawn)	14	.	.	.	.	.	.	.
Cc1ccc(NC(=O)Cn2c(/C=C/c3ccccc3)nc3ccccc32)cc1C	.	/	.	.	.	.	.	.
CC(Cc1ccccc1)C(=O)N[C@@H](CO)Cc1ccccc1 (stereo partly drawn)	23	/	/	/	/	.	.	.
CC(C)Cn1ccc(=O)n(CC(C)C)c1=O	.	/	/	.	/	.	/	/
COc1cccc(C(=O)N(Cc2cc3cc(C)ccc3[nH]c2=O)CC2CCCO2)c1 (stereo not drawn)	.	.	/	.	/	.	/	/

Screens from PubChem BioAssay.
